Source: the supplement of paper PMC11732987, “Enantioselective OTUD7B fragment discovery through chemoproteomics screening and high-throughput optimisation” (Communications Chemistry, 2025)

How the values were obtained:
Assay in all cases: log2 ratio of Biotin-Ahx-Ub-VS probe labelling (fragment/DMSO); higher = less target engagement (more negative = stronger competition), active = hit call of the paper (q ≤ 0.05, log2 ratio ≤ -1)
Conditions in all cases: compound concentration: 200 uM; treatment time: 3 h
[1] = target: T1, USP42 (UniProt Q9H9J4)
T1 sequence (whole entry): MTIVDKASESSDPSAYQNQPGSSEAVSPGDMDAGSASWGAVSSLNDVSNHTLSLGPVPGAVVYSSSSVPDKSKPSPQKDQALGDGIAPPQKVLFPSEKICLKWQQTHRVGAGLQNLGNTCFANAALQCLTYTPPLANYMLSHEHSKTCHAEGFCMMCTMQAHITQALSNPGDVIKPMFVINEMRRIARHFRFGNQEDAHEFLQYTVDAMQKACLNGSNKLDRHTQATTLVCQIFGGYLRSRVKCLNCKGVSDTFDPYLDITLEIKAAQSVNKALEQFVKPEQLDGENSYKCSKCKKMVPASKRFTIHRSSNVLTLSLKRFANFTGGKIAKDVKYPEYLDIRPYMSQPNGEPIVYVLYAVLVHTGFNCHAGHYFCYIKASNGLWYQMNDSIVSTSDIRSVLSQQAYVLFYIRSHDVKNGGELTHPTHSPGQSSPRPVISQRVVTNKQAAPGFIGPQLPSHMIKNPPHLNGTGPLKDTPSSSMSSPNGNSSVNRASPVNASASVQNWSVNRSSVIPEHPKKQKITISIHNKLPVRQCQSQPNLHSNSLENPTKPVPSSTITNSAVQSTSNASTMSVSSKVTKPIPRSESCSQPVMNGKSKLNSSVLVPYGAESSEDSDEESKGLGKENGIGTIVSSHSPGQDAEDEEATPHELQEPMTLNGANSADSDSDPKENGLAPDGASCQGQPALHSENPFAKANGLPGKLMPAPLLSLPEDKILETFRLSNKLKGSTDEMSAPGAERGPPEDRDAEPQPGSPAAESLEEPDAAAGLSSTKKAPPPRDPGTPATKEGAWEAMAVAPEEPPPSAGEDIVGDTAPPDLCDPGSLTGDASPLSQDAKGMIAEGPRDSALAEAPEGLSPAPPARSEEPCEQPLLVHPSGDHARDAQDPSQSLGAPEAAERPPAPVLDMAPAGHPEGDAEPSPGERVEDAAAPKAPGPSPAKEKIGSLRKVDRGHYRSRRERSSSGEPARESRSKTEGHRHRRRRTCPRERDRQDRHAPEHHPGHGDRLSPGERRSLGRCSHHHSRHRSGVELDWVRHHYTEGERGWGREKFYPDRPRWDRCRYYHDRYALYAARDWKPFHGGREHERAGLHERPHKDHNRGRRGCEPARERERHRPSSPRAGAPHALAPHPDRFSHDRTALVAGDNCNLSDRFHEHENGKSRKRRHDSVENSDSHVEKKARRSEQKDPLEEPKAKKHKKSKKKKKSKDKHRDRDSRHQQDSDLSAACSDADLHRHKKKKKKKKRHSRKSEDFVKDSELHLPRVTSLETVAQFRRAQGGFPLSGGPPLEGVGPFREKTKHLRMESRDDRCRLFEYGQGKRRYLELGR
Procedure, shortened: (§1)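 Global-median-normalised Spectronaut label-free quantities were compared by unpaired t-test, and values are average log2 ratios of fragment over vehicle. Only proteins with ≥2 unique peptides were used. HEK293T lysate (495 µg per sample) was treated in triplicate with fragment at 200 µM or vehicle for 3 h and then with Biotin-Ahx-Ub-VS at 0.5 µM final for 1 h. Labelled DUBs were then NeutrAvidin-enriched, digested with LysC and trypsin, and run by diaPASEF LC-MS/MS.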

[2] = target: USP46 (UniProt P62068)
Sequence of USP46 (P62068 whole entry): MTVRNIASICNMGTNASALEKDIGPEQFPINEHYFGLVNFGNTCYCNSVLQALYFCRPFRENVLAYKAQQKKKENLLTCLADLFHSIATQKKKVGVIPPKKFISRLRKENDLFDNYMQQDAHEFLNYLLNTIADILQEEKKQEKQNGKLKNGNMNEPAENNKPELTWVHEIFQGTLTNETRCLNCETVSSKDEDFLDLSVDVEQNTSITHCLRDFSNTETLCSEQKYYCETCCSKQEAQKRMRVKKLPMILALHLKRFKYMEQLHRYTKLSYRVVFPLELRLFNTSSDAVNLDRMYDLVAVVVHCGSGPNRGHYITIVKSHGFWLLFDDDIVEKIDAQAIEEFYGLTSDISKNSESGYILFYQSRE
Procedure, shortened: as §1

[3] = target: T2, USP47 (UniProt Q96K76)
T2 sequence (whole entry): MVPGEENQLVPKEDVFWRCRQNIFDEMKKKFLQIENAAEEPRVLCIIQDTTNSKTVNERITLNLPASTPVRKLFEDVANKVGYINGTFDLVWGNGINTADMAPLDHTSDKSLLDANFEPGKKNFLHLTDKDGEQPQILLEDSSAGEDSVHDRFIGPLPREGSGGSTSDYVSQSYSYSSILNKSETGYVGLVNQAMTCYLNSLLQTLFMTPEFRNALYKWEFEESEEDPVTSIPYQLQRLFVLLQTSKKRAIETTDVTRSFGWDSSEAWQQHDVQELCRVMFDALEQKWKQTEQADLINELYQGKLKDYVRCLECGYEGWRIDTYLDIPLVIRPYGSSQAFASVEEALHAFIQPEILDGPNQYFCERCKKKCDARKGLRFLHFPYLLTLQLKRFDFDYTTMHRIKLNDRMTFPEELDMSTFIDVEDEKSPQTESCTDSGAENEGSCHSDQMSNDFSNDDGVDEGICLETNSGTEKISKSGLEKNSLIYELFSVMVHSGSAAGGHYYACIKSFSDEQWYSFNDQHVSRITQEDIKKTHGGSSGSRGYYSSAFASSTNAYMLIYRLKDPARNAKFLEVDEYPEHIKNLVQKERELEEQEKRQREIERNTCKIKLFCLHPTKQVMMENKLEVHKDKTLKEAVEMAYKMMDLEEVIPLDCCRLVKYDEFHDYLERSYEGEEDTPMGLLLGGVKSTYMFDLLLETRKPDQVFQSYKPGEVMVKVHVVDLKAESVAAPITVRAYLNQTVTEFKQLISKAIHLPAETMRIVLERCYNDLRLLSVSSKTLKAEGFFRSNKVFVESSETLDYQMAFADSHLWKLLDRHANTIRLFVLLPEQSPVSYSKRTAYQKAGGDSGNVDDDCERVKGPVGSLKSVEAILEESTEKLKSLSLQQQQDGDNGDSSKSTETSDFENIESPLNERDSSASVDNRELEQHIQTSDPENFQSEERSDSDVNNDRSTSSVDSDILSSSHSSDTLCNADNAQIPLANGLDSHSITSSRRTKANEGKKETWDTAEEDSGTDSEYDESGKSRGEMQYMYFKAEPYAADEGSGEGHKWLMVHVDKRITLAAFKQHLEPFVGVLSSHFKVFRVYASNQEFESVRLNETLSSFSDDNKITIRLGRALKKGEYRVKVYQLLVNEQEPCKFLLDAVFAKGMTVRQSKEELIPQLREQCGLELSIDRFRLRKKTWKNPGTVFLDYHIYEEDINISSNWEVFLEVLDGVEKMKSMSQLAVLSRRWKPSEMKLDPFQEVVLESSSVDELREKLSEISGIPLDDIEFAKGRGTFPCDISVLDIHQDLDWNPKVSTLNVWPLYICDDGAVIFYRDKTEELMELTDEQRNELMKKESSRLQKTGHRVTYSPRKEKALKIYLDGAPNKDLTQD
Procedure, shortened: as §1

[4] = target: T3, USP48 (UniProt Q86UV5)
T3 sequence (whole entry): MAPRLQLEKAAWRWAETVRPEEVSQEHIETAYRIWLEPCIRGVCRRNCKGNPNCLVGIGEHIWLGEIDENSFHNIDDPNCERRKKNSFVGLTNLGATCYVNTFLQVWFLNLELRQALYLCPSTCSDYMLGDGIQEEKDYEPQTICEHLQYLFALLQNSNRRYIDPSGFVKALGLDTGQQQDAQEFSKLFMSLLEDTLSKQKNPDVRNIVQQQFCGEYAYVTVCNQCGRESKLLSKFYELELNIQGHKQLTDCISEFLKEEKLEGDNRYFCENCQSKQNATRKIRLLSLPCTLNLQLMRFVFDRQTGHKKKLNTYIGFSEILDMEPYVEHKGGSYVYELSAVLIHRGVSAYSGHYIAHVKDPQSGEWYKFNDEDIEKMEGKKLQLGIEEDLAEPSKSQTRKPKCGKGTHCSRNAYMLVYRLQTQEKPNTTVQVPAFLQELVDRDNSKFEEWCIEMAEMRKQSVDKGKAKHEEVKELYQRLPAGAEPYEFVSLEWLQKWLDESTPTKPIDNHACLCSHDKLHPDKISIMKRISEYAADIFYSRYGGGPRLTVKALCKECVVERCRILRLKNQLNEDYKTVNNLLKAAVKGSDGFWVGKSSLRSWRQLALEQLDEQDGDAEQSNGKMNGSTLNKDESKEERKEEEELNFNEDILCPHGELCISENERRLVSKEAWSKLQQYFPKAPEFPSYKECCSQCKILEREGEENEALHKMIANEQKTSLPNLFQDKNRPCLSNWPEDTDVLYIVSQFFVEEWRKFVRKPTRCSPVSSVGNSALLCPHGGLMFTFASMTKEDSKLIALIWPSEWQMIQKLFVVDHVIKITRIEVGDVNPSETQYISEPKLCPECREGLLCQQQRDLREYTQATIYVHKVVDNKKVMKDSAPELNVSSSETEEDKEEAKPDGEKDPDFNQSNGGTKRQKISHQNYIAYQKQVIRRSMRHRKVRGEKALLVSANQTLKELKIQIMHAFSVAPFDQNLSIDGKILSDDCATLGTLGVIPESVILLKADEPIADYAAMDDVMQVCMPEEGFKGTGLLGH
Procedure, shortened: as §1

[5] = target: T4, USP5 (UniProt P45974)
T4 sequence (whole entry): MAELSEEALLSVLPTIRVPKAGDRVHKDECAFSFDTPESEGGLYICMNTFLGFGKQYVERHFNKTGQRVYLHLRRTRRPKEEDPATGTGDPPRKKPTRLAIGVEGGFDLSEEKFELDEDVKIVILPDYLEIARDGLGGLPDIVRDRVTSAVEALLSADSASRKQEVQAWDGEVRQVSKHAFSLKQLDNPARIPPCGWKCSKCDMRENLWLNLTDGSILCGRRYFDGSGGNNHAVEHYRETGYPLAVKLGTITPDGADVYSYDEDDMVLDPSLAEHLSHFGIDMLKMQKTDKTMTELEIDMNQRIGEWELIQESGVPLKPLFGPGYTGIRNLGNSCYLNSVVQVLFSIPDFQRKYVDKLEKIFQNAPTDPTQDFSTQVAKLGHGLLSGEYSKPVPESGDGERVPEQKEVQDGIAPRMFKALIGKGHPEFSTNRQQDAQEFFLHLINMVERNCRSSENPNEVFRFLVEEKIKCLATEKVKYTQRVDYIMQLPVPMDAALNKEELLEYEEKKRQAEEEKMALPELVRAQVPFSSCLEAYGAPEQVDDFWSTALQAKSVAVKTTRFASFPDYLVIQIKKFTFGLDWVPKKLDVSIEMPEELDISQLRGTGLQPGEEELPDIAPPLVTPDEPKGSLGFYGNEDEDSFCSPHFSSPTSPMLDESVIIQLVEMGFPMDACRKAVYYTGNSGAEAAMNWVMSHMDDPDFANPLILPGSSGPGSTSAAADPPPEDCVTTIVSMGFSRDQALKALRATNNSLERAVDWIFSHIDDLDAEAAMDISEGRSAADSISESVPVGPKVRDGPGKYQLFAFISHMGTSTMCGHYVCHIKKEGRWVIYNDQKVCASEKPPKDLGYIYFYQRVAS
Procedure, shortened: as §1

[6] = target: USP54 (UniProt Q70EL1)
Procedure, shortened: as §1

[7] = target: USP7 (UniProt Q93009)
Sequence of USP7 (Q93009 whole entry, looked up): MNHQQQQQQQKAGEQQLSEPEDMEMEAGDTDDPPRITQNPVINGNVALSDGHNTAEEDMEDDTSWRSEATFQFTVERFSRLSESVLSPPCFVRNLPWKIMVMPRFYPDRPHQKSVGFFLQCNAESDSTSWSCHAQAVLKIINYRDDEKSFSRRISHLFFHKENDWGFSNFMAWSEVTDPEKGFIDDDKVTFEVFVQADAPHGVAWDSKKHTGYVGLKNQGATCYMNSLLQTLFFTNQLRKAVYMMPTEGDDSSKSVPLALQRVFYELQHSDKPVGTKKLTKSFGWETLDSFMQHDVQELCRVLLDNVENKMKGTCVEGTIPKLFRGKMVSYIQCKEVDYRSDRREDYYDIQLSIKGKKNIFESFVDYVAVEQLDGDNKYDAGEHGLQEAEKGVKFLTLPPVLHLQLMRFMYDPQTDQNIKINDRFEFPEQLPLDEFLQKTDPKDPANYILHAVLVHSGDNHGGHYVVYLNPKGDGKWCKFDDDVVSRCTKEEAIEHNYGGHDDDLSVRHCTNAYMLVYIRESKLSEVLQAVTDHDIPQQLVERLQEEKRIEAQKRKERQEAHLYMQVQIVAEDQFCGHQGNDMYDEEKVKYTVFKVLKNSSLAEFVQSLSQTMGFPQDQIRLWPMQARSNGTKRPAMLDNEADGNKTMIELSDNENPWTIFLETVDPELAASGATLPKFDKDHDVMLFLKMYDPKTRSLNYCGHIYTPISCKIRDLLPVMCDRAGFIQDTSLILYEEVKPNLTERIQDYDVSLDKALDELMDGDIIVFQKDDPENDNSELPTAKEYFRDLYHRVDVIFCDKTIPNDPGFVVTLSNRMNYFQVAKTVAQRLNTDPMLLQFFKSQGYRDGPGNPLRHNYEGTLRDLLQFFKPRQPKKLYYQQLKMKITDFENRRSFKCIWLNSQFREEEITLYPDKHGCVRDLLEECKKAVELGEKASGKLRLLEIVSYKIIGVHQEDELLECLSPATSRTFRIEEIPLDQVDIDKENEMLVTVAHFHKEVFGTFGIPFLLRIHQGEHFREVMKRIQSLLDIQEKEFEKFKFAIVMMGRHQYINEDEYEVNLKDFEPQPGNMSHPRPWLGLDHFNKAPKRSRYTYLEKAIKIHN
Procedure, shortened: as §1

[8] = target: T5, USP8 (UniProt P40818)
T5 sequence (whole entry): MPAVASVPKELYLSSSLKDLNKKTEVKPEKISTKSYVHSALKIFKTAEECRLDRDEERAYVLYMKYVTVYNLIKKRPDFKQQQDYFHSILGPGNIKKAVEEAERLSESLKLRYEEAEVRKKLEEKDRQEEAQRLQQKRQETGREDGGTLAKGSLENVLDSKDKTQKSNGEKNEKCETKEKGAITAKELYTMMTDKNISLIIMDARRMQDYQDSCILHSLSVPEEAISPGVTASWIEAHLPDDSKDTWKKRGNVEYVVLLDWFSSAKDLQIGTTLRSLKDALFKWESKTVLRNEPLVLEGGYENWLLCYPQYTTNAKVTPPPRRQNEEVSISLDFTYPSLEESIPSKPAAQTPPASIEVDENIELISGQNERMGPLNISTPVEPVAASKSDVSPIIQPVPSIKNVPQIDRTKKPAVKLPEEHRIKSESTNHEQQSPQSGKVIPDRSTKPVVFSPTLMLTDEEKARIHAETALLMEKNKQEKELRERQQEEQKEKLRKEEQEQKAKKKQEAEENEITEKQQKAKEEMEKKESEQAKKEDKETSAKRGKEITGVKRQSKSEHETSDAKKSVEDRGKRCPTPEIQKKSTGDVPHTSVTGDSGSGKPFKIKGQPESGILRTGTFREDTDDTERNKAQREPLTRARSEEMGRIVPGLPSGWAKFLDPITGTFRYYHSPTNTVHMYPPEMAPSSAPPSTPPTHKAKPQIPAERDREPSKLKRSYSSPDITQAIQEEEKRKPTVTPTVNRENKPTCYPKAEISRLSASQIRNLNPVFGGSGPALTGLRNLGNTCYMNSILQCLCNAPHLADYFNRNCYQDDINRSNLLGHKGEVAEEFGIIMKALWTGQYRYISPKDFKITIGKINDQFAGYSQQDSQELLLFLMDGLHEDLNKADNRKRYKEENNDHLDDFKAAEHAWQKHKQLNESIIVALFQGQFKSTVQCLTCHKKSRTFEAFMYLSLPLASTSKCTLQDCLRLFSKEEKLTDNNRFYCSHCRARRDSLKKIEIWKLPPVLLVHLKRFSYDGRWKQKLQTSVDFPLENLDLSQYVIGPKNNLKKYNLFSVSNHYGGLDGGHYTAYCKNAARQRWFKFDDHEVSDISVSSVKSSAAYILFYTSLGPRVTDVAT
Procedure, shortened: as §1

[9] = target: USP9X (UniProt Q93008)
Sequence of USP9X (Q93008 whole entry): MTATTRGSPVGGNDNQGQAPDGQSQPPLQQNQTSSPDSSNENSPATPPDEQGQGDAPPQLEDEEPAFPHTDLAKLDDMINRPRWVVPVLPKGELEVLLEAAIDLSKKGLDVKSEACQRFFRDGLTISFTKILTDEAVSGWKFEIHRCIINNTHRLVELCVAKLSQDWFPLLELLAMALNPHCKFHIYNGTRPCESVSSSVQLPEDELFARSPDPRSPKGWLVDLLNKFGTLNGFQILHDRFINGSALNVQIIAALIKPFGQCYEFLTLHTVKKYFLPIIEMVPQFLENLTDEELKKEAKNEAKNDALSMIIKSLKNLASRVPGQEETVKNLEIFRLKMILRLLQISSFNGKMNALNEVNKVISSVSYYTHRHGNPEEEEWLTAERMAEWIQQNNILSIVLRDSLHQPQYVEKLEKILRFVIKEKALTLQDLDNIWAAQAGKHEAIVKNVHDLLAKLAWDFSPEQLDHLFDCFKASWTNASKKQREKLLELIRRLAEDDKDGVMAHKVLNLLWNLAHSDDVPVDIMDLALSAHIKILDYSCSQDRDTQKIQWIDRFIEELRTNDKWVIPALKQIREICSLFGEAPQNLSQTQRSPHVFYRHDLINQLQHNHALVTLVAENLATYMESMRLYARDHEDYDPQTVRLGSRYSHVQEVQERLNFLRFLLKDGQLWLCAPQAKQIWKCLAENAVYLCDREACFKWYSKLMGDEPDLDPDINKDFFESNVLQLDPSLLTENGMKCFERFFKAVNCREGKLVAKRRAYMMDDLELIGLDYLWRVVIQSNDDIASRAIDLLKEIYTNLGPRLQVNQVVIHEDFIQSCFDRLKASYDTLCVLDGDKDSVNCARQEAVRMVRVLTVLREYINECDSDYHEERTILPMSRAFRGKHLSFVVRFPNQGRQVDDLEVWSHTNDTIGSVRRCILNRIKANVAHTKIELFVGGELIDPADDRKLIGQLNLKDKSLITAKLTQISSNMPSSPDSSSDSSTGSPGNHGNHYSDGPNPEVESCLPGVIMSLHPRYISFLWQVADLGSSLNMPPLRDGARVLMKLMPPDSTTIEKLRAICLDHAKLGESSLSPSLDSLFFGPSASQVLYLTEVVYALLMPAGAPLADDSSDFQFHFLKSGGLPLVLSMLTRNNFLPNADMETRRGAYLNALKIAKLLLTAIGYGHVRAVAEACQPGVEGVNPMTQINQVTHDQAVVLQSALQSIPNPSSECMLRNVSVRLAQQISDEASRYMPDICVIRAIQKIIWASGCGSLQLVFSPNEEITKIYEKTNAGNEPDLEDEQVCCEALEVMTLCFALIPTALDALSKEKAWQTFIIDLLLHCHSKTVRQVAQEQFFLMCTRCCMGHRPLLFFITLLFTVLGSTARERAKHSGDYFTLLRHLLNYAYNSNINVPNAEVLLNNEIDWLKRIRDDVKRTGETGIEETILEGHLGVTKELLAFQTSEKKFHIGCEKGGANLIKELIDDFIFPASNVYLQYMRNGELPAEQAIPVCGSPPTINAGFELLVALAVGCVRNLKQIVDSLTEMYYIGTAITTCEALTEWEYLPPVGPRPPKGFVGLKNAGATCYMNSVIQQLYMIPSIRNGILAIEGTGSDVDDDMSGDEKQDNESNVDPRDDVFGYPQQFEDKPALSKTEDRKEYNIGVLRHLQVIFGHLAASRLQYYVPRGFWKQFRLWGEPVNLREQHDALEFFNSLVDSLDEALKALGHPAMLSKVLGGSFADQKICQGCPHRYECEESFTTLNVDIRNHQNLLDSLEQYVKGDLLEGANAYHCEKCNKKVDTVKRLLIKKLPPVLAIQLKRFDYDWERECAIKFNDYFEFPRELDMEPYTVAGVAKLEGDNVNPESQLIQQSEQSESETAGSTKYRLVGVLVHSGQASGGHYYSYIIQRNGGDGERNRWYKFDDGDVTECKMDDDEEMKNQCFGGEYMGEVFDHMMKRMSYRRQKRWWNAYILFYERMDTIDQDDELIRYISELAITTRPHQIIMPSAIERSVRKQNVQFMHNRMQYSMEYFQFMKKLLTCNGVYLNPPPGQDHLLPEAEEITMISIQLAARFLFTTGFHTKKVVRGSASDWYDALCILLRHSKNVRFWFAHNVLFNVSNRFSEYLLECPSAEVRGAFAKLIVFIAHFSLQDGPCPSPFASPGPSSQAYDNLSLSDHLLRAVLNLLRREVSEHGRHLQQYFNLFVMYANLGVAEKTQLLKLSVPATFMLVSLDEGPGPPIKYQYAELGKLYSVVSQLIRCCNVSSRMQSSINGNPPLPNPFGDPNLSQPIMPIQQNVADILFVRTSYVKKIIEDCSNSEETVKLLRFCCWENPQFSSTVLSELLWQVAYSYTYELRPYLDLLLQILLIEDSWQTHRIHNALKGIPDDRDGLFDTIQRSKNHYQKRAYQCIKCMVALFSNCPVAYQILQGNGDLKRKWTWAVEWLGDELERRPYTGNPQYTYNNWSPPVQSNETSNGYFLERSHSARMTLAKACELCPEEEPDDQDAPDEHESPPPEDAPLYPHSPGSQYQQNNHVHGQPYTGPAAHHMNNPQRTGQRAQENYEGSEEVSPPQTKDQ
Procedure, shortened: as §1

[10] = target: UniProt O00487
Sequence of UniProt O00487 (O00487 whole entry): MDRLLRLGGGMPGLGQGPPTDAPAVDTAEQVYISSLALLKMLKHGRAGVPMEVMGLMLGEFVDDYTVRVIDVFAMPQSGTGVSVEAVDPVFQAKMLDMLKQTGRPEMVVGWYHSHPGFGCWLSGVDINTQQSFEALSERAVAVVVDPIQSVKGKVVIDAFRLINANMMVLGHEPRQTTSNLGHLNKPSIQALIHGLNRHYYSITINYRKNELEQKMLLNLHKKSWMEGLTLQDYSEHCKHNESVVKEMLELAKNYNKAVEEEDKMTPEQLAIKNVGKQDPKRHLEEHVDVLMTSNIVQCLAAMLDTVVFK
Procedure, shortened: as §1

Measured: log2 ratio of Biotin-Ahx-Ub-VS probe labelling

Cc1cc(CC(C)NC(=O)CCl)n[nH]1 (stereo not given)
inactive: [1] -0.515 | [2] -0.086 | [3] 0.219 | [4] -0.0294 | [5] -0.0909 | [6] -0.195 | [7] -0.0248 | [8] -0.57 | [9] -0.345 | [10] -0.0204
